Compound activity deposited in PubChem BioAssay by National Center for Advancing Translational Sciences (NCATS).
This is a sample that favours compounds with a hit; in the whole collection about 7.3% have one here.
FMDV inh = High Throughput Screening for Foot and Mouth Disease Virus Antivirals; FMDV antiviral cell-based qHTS; Potency, µM (top dose mostly 57.9 µM), usual class: inhibitors; 410,000 compounds, 1.2% hits; AID 1159524, 2015; calls by dose curve; tested in HEK293T cells; further: read-out not given here; nearly all actives have a fitted effect of over 45% in size
HCMV antiviral = qHTS Assay for inhibitors of the human cytomegalovirus (HCMV) | HFF cells, HCMV-luciferase reporter, 72 h; active compounds read low | activity change, negative = inhibition, % at 57.5 µM | 410,000 compounds, 4.5% hits; in the data active means activity change below about -60%; inconclusive means no clear call, values can overlap the other calls; inactive means above about -39%
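Two compound doses tested in HFFs infected with HCMV-luciferase, MOI 1 PFU/cell, 72 h at 37C. Lysate luminescence read with OneGlo; data normalized against buffer-only and 10uM Salinomycin inhibitor controls.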
VACV Venus inh = qHTS for Stage-Specific Inhibitors of Vaccinia Orthopoxvirus: Venus Reporter Primary qHTS | Vaccinia virus Venus reporter expression, fluorescence | Potency, µM (highest dose often 36.5 µM), actives largely listed as inhibitors | 330,000 compounds, 0.46% hits | AID 720580, 2013; calls by dose curve; tested in A549 cells; further: nearly all actives have a fitted effect of over 30% in size
HCV inh = qHTS Assay for Inhibitors of Hepatitis C Virus (HCV); Potency, µM (highest dose often 41.8 µM), most hits filed as inhibitors; Huh7.5.1 HCVcc-Cre infection, luciferase reporter, 44 h; 340,000 compounds, 3.4% hits; active means well fitted inhibition curve with a large enough effect; inconclusive means small, poorly fitted or top-dose-only effect, or another doubt; inactive means no such curve, though single readings can be large or run the other way
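Infectious HCV cell culture screen: compound-treated cells (1,000/well, pre-plated 4 h) are infected with HCVcc-Cre at roughly 0.5 moi and grown 44 h. Infection is quantified by luciferase signal after 15 min substrate incubation at room temperature.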
VACV mCherry inh = qHTS for Stage-Specific Inhibitors of Vaccinia Orthopoxvirus: mCherry Reporter Primary qHTS; Potency, µM (top dose mostly 36.5 µM), usual class: inhibitors; Vaccinia virus mCherry reporter infection, fluorescence; AID 720579, 2013; 310,000 compounds, 0.63% hits; calls by dose curve; tested in A549 cells; further: nearly all actives have a fitted effect of over 35% in size
Each line names hits and unclear results; the compound was inactive in the other large screens; ! = not confirmed by another sample.

CCn1c(=O)c(C(C)=O)nc2ccccc21	HCMV antiviral -65.7 (no result: VACV mCherry inh)
Cc1ccccc1/C=C\c1nc2ccccc2c(=O)n1Cc1ccccc1	FMDV inh inconclusive
Cn1cc(Br)cc1-c1ncc(Cc2c[nH]c(N)[n+]2C)o1	none (no result: FMDV inh, VACV Venus inh, HCV inh, VACV mCherry inh)
O=C(O)c1c(Cl)cccc1Cl	none
COC(=O)C1=C(c2ccc(Cl)c(C(F)(F)F)c2)C[C@@H]2CC[C@H]1N2C(=O)N1CCOCC1	HCMV antiviral inconclusive, VACV Venus inh inconclusive, HCV inh inconclusive
Cc1onc(-c2c(F)cccc2Cl)c1-c1ncc(-c2ccc(Cl)cc2)o1	HCMV antiviral -76 (no result: FMDV inh, VACV Venus inh, HCV inh, VACV mCherry inh)
CCCCN(CCCC)C(=O)c1cc2c(=O)n3ccccc3nc2s1	HCMV antiviral inconclusive (no result: HCV inh)
CCCCc1ccc(NC(=S)Nc2ccc(Cl)c(S(=O)(=O)N(C)C)c2)cc1	HCMV antiviral -62.9, HCV inh inconclusive
Cc1ccc(NC(=O)c2ncn(CC(=O)NCc3ccc4c(c3)OCO4)n2)cc1C	HCV inh inconclusive
CC(C)(C)c1nn2cnnc2n(/N=C/c2cccc3ccccc23)c1=O	FMDV inh 28.2µM, VACV Venus inh inconclusive
COc1ccc2cc3cc(C(=O)N4CCN(Cc5ccc6c(c5)OCO6)CC4)oc3nc2c1	FMDV inh 22µM, VACV Venus inh inconclusive, HCV inh inconclusive
Cc1cc(C)cc(NC(=O)Nc2cc(-c3ccccc3)nn2C)c1	HCMV antiviral -68.7
CN(C)C(=O)C1C2NC(=S)N(c3cccc(Cl)c3)C1(C)Oc1ccc(Cl)cc12 (stereo not drawn)	none
Nn1c(SCc2ccccc2)nc2c(cnn2-c2ccccc2)c1=O	none (no result: VACV Venus inh, VACV mCherry inh)
CC1(c2ccccc2)CC(C)(C)N(C(=O)c2ccccc2Cl)c2ccccc21 (stereo not drawn)	FMDV inh 28µM (no result: HCV inh)
Cc1ccc(/C=N/NC(=O)C2CC(=O)N(c3ccccc3)C2)s1 (stereo not drawn)	HCMV antiviral inconclusive
Cn1ncc2c(O/N=C(\N)c3ccc(C(F)(F)F)cc3)ncnc21	FMDV inh 22µM, HCV inh inconclusive (no result: VACV Venus inh, VACV mCherry inh)
Cc1ccc(S(=O)(=O)Nc2c(C)nn(C)c2C)cc1C	FMDV inh inconclusive, HCV inh 0.56µM
COc1cccc(C2CC(=O)Nc3c2c(=O)n(C)c2nc4ccccc4n32)c1OC (stereo not drawn)	none (no result: HCV inh)
CCOc1cnc(-c2c(-c3c(F)cccc3Cl)noc2C)o1	none
CCN(CC)c1ccc(/C=N/NC(=O)c2cccc(S(=O)(=O)Nc3ccccc3OC)c2)cc1	HCV inh 11µM (no result: VACV Venus inh, VACV mCherry inh)
O=C([O-])c1cc(-c2ccccc2)cc(-c2ccccc2)[n+]1Cc1ccccc1	HCMV antiviral -78.9 (no result: FMDV inh, VACV Venus inh, VACV mCherry inh)
Cc1ccc(NS(=O)(=O)c2cc(-c3cnc(C4CC4)o3)ccc2C)cc1Cl	HCMV antiviral -64.2 (no result: HCV inh)
COc1cccc(C(=O)N2c3cc(C)ccc3C(C)(c3ccccc3)CC2(C)C)c1 (stereo not drawn)	FMDV inh inconclusive (no result: HCV inh)
N#C/C(=C\c1ccc(O)cc1)C(=O)O	HCMV antiviral -73!, HCV inh 1.1µM
CCC(=O)N1CCCc2cc(S(=O)(=O)N3CCC(C(=O)Nc4ccc(F)c(F)c4)CC3)ccc21	FMDV inh inconclusive (no result: HCV inh)
Cc1ccc(CNC(=O)Cn2cc(S(=O)(=O)Cc3ccccc3F)c3ccccc32)cc1	none (no result: HCV inh)
COc1ccc2cc(C(=O)N3CCN(Cc4ccc5c(c4)OCO5)CC3)[nH]c2c1	HCV inh 10µM
COc1ccc(CCSc2n[nH]c(C(C)C)n2)cc1	none (no result: FMDV inh, HCMV antiviral, HCV inh)
C=CCOc1ccc(/C=N/Nc2ccccn2)cc1OC	HCV inh 14.1µM
Cc1ccc(-n2c(C)nc3c(cnn3-c3ccc(C)c(C)c3)c2=O)cc1C	HCMV antiviral -67, VACV Venus inh inconclusive
CCC(C)Sc1ccc(-c2nc3ccc(C)cn3c2NCc2ccccc2)cc1 (stereo not drawn)	VACV Venus inh inconclusive, VACV mCherry inh inconclusive
CCCCN1CC(COCc2ccccc2)Oc2cccc(N3CCCC3)c2S1(=O)=O (stereo not drawn)	HCV inh inconclusive
O=C(COc1ccc(S(=O)(=O)N2CCOCC2)cc1)NCCN1CCOCC1	none
COc1ccc2cc3cc(C(=O)Nc4ccc5c(c4)OCCO5)oc3nc2c1	HCV inh 11µM
O=[N+]([O-])c1ccc(C[n+]2c(-c3ccccc3)cc(-c3ccccc3)cc2-c2ccccc2)cc1	HCMV antiviral -62.7, HCV inh 10µM
COC(=O)C1=C(c2c(C)noc2C)C[C@@H]2CC[C@H]1N2C(=O)NC1CC1	HCMV antiviral -97
COc1cccc(CNC(=O)c2cc(Sc3cccc(Cl)c3)nc3ccccc23)c1	none (no result: HCV inh)
C=CCn1c(Cc2ccccc2)nc2c(cnn2-c2ccccc2)c1=O	FMDV inh 28µM, HCMV antiviral inconclusive, HCV inh inconclusive, VACV mCherry inh inconclusive
CCN(CC)c1ccc(/C=N/NC(=O)c2cccc(S(=O)(=O)Nc3ccccc3OC)c2)c(O)c1	HCMV antiviral -103, VACV Venus inh inconclusive, HCV inh 10µM, VACV mCherry inh 2.5µM
COC(=O)/C(=N\OCc1ccc(C#N)cc1)c1c(C)nn(C)c1C	HCMV antiviral -100
COCCNc1nnc(SC(C)C(=O)Nc2ccc(-c3nc4ccc(C)cc4s3)cc2)s1 (stereo not drawn)	VACV Venus inh inconclusive, HCV inh 6.31µM, VACV mCherry inh inconclusive
CCOc1ccc(CCNC(=O)CCc2nc(-c3ccc(OC)cc3)no2)cc1OCC	none (no result: VACV mCherry inh)
O=C(O)[C@@H]1C[C@@H](O)CN1	none (no result: FMDV inh, VACV Venus inh, HCV inh, VACV mCherry inh)
O=C1c2ccccc2C(c2nnnn2-c2ccc3c(c2)OCCO3)N1CCCN1CCOCC1 (stereo not drawn)	none (no result: HCV inh)
CCN(C(=O)CCc1nc(-c2ccc(OC)cc2)no1)c1cc(OC)ccc1OC	FMDV inh inconclusive, VACV Venus inh inconclusive, HCV inh 11µM (no result: VACV mCherry inh)
COc1ccc(Cn2c(-c3ccc(Br)cc3)c[n+]3ccccc23)cc1	HCMV antiviral -96.6 (no result: VACV Venus inh, VACV mCherry inh)
Cc1ccc(/C=N/NC(=O)c2cccc(S(=O)(=O)Nc3ccccc3Cl)c2)o1	none
COC(=O)C1=C(c2c(C)noc2C)C[C@@H]2CC[C@H]1N2C(=O)NCc1ccc(C(F)(F)F)cc1	HCV inh inconclusive
COc1ccc(S(=O)(=O)Nc2c(C)nn(C)c2C)cc1Br	none (no result: VACV Venus inh, VACV mCherry inh)
O=C(N/N=C/c1ccccc1O)C1CC(=O)N(c2ccc(Cl)cc2)C1 (stereo not drawn)	HCMV antiviral -79.2, HCV inh inconclusive (no result: VACV Venus inh, VACV mCherry inh)
CCC(C(=O)NCCCN(CC)CC)n1ncn2c(cc3occc32)c1=O (stereo not drawn)	none (no result: HCV inh)
Cc1ccc([C@H]2C[C@@H](O)[C@H](n3cc(COC(=O)c4ccccc4)nn3)CN2CC2CCCCC2)cc1	HCMV antiviral -89.0 (no result: HCV inh)
Cc1cc(C)c(C)c(S(=O)(=O)N(C)C2CCN(C)CC2)c1C	VACV mCherry inh inconclusive
CN(CCCn1cnc2c(OCc3ccccc3)ncnc21)Cc1ccco1	none (no result: HCV inh)
